# Data taken from PubChem BioAssay (NCI).
# About 83,000 compounds went through this panel and 20% of them were active in at least one assay; those are over-represented in the sample as a whole.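 The endpoint reported here, percent growth, reads 100 for growth as untreated, 0 for no net growth and -100 for all cells dead.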 Activity calls are given as the source filed them. Rule for the calls: active = growth percent below 10; inactive = the rest.
# Tested on: 786-0 renal
# Assay: NCI-60 one-dose screen, 48 h (100 = growth as untreated, 0 = no growth, -100 = all killed)
# Settings: 10 µM unless noted
row,SMILES,growth
1,Clc1cccc(Cl)c1Nc1ccc2nnc(-c3ccncc3)n2n1,104% (inactive)
2,CC(C)(C)[Si](C)(C)OC1[C@@H](CNC(=O)NC(=O)CCl)O[C@@H](n2cnc3c(N)ncnc32)[C@H]1O[Si](C)(C)C(C)(C)C (some centres not stated),-55.4% (active)
3,CC(=O)Nc1ccc(Sc2ccc([N+](=O)[O-])o2)cc1,50.7% (inactive)
4,CC(C)(C)[Si](C)(C)OC1[C@@H](COC(=O)NC(=O)CCl)O[C@@H](n2cnc3c(N)ncnc32)[C@H]1O[Si](C)(C)C(C)(C)C (some centres not stated),4.11% (active)
5,COc1ncnc2c1ncn2C/C(Br)=C(\Br)CCl,7.78% (active)
6,O=C1c2ccccc2C(=O)c2c(Nc3ccc(CCO)cc3)ccc(O)c21,104% (inactive)
7,COc1ccccc1CNCCCCCCCCCCCCN1C(=O)c2ccc3c4c(ccc(c24)C1=O)C(=O)N(CCCCCCCCCCCCNCc1ccccc1OC)C3=O,-73.7% (active)
8,CC(=O)c1cc(C)c(OC(=O)c2ccccc2)c(C)c1,100% (inactive)
9,COC(=O)/C=C1/CCC2C3CCC4=CC(=O)C(Br)CC4(C)C3C(=O)CC12C (configuration not stated),83.8% (inactive)
10,O=c1[nH]c(-c2ccccn2)nc2sc3c(c12)CCCCCC3,46.1% (inactive)
11,CC(C)OC1=C(Cl)C(=O)c2ccccc2C1=O,108% (inactive)
12,CCCCCn1c(=N)n(CC(O)COc2cccc(C)c2)c2ccccc21 (configuration not stated),32.6% (inactive)
13,CC1SC(c2cccc(Oc3ccccc3)c2)N(CCc2cccs2)C1=O (configuration not stated),-29.6% (active)
14,CC(C)(C)[Si](C)(C)OC1[C@@H](COC(N)=O)O[C@@H](n2cnc3c(N)ncnc32)[C@H]1O[Si](C)(C)C(C)(C)C (some centres not stated),91.2% (inactive)
15,COc1ccc(-c2csc3c2-n2cccc2C3=O)cc1O,1.66% (active)
16,O=c1[nH]c(-c2ccncc2)nc2sc3c(c12)CCCCCC3,80.4% (inactive)
17,COc1ccc(-n2c(SCc3cc(OC)c(OC)c(OC)c3)nc3ccc(C)cc3c2=O)c(OC)c1,29.6% (inactive)
18,O=C1NC(=O)C(CSc2ccccc2)(c2ccccc2)N1 (configuration not stated),103% (inactive)
19,Fc1ccccc1Nc1ccc2nnc(-c3ccncc3)n2n1,101% (inactive)
20,CC(C)(C)[Si](C)(C)OC1[C@@H](O[Si](C)(C)C(C)(C)C)[C@@H](CNC(=O)NC(=O)C(F)(F)F)O[C@H]1n1cnc2c(NC(=O)Nc3ccccc3)ncnc21 (some centres not stated),83.1% (inactive)

row,SMILES,growth
1,Cc1ccc(N=c2nc3sc4c(C)ccc(C)c4n3c(N)c2C#N)cc1,101% (inactive)
2,COCCOC1=C(Cl)C(=O)c2ccccc2C1=O,81.8% (inactive)
3,CCOC(=O)C1=C(C)N2C(=NC3=C(CCCC/C3=C\c3ccccc3)C2c2ccccc2)S1 (configuration not stated),96.6% (inactive)
4,CCN1CCN(C(=S)SCC(=O)Nc2nc3ccc(OC)cc3s2)CC1,107% (inactive)
5,Oc1ccccc1/C=N/Nc1nc2ccccc2s1,73.4% (inactive)
6,CC(=O)Nc1ccccc1-c1n[nH]c(=O)[nH]c1=O,98.4% (inactive)
7,Oc1ccc2ccccc2c1C1NN=C(c2ccccc2)S1 (configuration not stated),6.82% (active)
8,O=c1c2c(=NCCN3CCCC3)cc3c(=O)n(CCCN4CCOCC4)c(=O)c4ccc(c(O)n1CCCN1CCOCC1)c2c4-3,1.28% (active)
9,COc1ccccc1-n1c(SCc2cc(OC)c(OC)c(OC)c2)nc2ccc(Cl)cc2c1=O,51.1% (inactive)
10,Nc1c(Br)cc(Br)cc1-c1n[nH]c(=O)[nH]c1=O,100% (inactive)
11,O=C1C(OCCOc2ccccc2)=C(OCCOc2ccccc2)C(=O)c2ccccc21,100% (inactive)
12,O=c1nc(NO)[nH]c(=O)n1Cc1ccccc1,101% (inactive)
13,COc1ccc(-c2nc3sc(C)nn3c2-c2nc3cc(C)c(C)cc3[nH]2)cc1,98.4% (inactive)
14,Cc1ccc2nc(NC(=O)CSC(=S)N3CCN(C)CC3)sc2c1,108% (inactive)
15,CC[Si](CC)(CC)OC1[C@@H](O[Si](CC)(CC)CC)[C@@H](CNC(=O)NC)O[C@H]1n1cnc2c(NC(=O)Nc3ccccc3)ncnc21 (some centres not stated),89.6% (inactive)
16,COc1ccc(C2SC(C)C(=O)N2CCc2cccs2)cc1OC (configuration not stated),92% (inactive)
17,Cc1cc(=O)[nH]n1-c1cc(Cl)ccc1N,104% (inactive)
18,c1ccc2cc(Cn3c(-c4ccc5ccccc5c4)[n+](Cc4ccc5ccccc5c4)c4ccccc43)ccc2c1,-95.1% (active)
19,COc1cc2nc(SCc3cc(OC)c(OC)c(OC)c3)n(-c3ccccc3OC)c(=O)c2cc1OC,91.4% (inactive)

# Tested on: COLO 205 colon
# Assay: as above
# Settings: 10 µM unless noted
row,SMILES,growth
1,Clc1cccc(Cl)c1Nc1ccc2nnc(-c3ccncc3)n2n1,110% (inactive)
2,CC(=O)Nc1ccc(Sc2ccc([N+](=O)[O-])o2)cc1,-67.3% (active)
3,CC(C)(C)[Si](C)(C)OC1[C@@H](COC(=O)NC(=O)CCl)O[C@@H](n2cnc3c(N)ncnc32)[C@H]1O[Si](C)(C)C(C)(C)C (some centres not stated),27.5% (inactive)
4,COc1ncnc2c1ncn2C/C(Br)=C(\Br)CCl,-82.6% (active)
5,O=C1c2ccccc2C(=O)c2c(Nc3ccc(CCO)cc3)ccc(O)c21,49.1% (inactive)
6,COc1ccccc1CNCCCCCCCCCCCCN1C(=O)c2ccc3c4c(ccc(c24)C1=O)C(=O)N(CCCCCCCCCCCCNCc1ccccc1OC)C3=O,109% (inactive)
7,CC(=O)c1cc(C)c(OC(=O)c2ccccc2)c(C)c1,93.9% (inactive)
8,COC(=O)/C=C1/CCC2C3CCC4=CC(=O)C(Br)CC4(C)C3C(=O)CC12C (configuration not stated),80.2% (inactive)
9,O=c1[nH]c(-c2ccccn2)nc2sc3c(c12)CCCCCC3,33% (inactive)
10,CC(C)OC1=C(Cl)C(=O)c2ccccc2C1=O,97.7% (inactive)
11,CC1SC(c2cccc(Oc3ccccc3)c2)N(CCc2cccs2)C1=O (configuration not stated),-60.1% (active)
12,CC(C)(C)[Si](C)(C)OC1[C@@H](COC(N)=O)O[C@@H](n2cnc3c(N)ncnc32)[C@H]1O[Si](C)(C)C(C)(C)C (some centres not stated),103% (inactive)
13,COc1ccc(-c2csc3c2-n2cccc2C3=O)cc1O,72.3% (inactive)
14,O=c1[nH]c(-c2ccncc2)nc2sc3c(c12)CCCCCC3,106% (inactive)
15,COc1ccc(-n2c(SCc3cc(OC)c(OC)c(OC)c3)nc3ccc(C)cc3c2=O)c(OC)c1,-4.21% (active)
16,O=C1NC(=O)C(CSc2ccccc2)(c2ccccc2)N1 (configuration not stated),98% (inactive)
17,Fc1ccccc1Nc1ccc2nnc(-c3ccncc3)n2n1,106% (inactive)

row,SMILES,growth
1,CC(C)(C)[Si](C)(C)OC1[C@@H](O[Si](C)(C)C(C)(C)C)[C@@H](CNC(=O)NC(=O)C(F)(F)F)O[C@H]1n1cnc2c(NC(=O)Nc3ccccc3)ncnc21 (some centres not stated),91.9% (inactive)
2,Cc1ccc(N=c2nc3sc4c(C)ccc(C)c4n3c(N)c2C#N)cc1,108% (inactive)
3,COCCOC1=C(Cl)C(=O)c2ccccc2C1=O,35.4% (inactive)
4,CCOC(=O)C1=C(C)N2C(=NC3=C(CCCC/C3=C\c3ccccc3)C2c2ccccc2)S1 (configuration not stated),117% (inactive)
5,CCN1CCN(C(=S)SCC(=O)Nc2nc3ccc(OC)cc3s2)CC1,112% (inactive)
6,Oc1ccccc1/C=N/Nc1nc2ccccc2s1,38% (inactive)
7,Oc1ccc2ccccc2c1C1NN=C(c2ccccc2)S1 (configuration not stated),16.6% (inactive)
8,COc1ccccc1-n1c(SCc2cc(OC)c(OC)c(OC)c2)nc2ccc(Cl)cc2c1=O,28% (inactive)
9,Nc1c(Br)cc(Br)cc1-c1n[nH]c(=O)[nH]c1=O,102% (inactive)
10,O=C1C(OCCOc2ccccc2)=C(OCCOc2ccccc2)C(=O)c2ccccc21,102% (inactive)
11,O=c1nc(NO)[nH]c(=O)n1Cc1ccccc1,128% (inactive)
12,COc1ccc(-c2nc3sc(C)nn3c2-c2nc3cc(C)c(C)cc3[nH]2)cc1,115% (inactive)
13,Cc1ccc2nc(NC(=O)CSC(=S)N3CCN(C)CC3)sc2c1,105% (inactive)
14,CC[Si](CC)(CC)OC1[C@@H](O[Si](CC)(CC)CC)[C@@H](CNC(=O)NC)O[C@H]1n1cnc2c(NC(=O)Nc3ccccc3)ncnc21 (some centres not stated),99.1% (inactive)
15,COc1ccc(C2SC(C)C(=O)N2CCc2cccs2)cc1OC (configuration not stated),93.9% (inactive)
16,Cc1cc(=O)[nH]n1-c1cc(Cl)ccc1N,103% (inactive)
